Measured values taken from PubChem BioAssay (NCATS).
Inconclusive results are not listed. Where a call stands in place of a potency, no number is given. Unmarked numbers belong to inactive results. Active and inactive are the calls of the source. Calls come from the whole dose curve; as a rule, active = well fitted curve in the direction sought with a large enough effect; inconclusive = small, poorly fitted or top-dose-only effect, or another doubt; inactive = no such curve, though single readings can be large; an effect the other way counts as inactive or inconclusive.

Legend:
[1] = Primary qHTS for inhibitors of nuclear receptor binding SET domain protein 2 (NSD2) in an isogenic RCH-ACV NSD2 p.E1099K mutant (9B) (AID 1645876)
[2] = Primary qHTS for inhibitors of nuclear receptor binding SET domain protein 2 (NSD2) in an RCH-ACV wild type WT cells (2C) (AID 1645877)
Note: nearly all actives have a fitted effect of over 70% in size.

O=c1c2ccccc2nc2n1CCC2O (centres undefined)
Potency [1]: inactive | Potency [2]: inactive

Cn1c(=O)c2nc(/C=C/c3cccc(Cl)c3)n(C)c2n(C)c1=O
Potency [1]: inactive | Potency [2]: inactive

CC(=O)O[C@@H]1[C@@H](OC(=O)/C=C/c2ccccc2)[C@H](C)O[C@@H](O[C@H]2[C@@H]3C=CO[C@@H](O[C@@H]4O[C@H](CO)[C@@H](O)[C@H](O)[C@H]4O)[C@@H]3[C@@]3(CO)O[C@@H]23)[C@@H]1OC(C)=O
Potency [1]: inactive | Potency [2]: inactive

C[C@@H]1C/C=C/C=C\C=C\C=C\[C@H](O[C@@H]2O[C@H](C)[C@@H](O)[C@H](N)[C@@H]2O)C[C@@H]2O[C@](O)(C[C@@H](O)C[C@H]3O[C@@H]3/C=C/C(=O)O1)C[C@H](O)[C@H]2C(=O)O
Potency [1]: inactive | Potency [2]: inactive

CC1CCC2(C(=O)OC3OC(CO)C(O)C(O)C3O)CCC3(C)C(=CCC4C5(C)CC(O)C(O)C(C)(C(=O)O)C5CCC43C)C2C1(C)O (centres undefined)
Potency [1]: inactive | Potency [2]: inactive

CC(=O)N(O)CCCCCN1C(=O)CCC1=O
Potency [1]: inactive | Potency [2]: inactive

C=C1[C@H]2CC[C@]3(O)[C@@](CC[C@@H]4[C@](C)(C(=O)O)CCC[C@]43C)(C2)[C@H]1OC(=O)/C(C)=C\C
Potency [1]: inactive | Potency [2]: inactive

CO/N=C(/C(=O)N[C@@H]1C(=O)N2C(C(=O)O)=C(CSC(=O)c3ccco3)CS[C@H]12)c1csc(N)n1
Potency [1]: inactive | Potency [2]: inactive

C=CC1(C)CC(O)C2(CCC3C(C)(C(=O)O)CCCC3(C)C2=O)C1 (centres undefined)
Potency [1]: inactive | Potency [2]: inactive

C=C1CC2[C@]3(C)C(=C(O)C(=O)[C@@]2(C)[C@]2(C(=O)OC)C(=O)C(C)OC(=O)[C@@]12C)C(C)(C)C(=O)CC3O (some centres undefined)
Potency [1]: inactive | Potency [2]: inactive

Cc1cc(O)c(C(C)C)cc1O[C@@H]1O[C@H](CO)[C@@H](O)[C@H](O)[C@H]1O
Potency [1]: inactive | Potency [2]: inactive

CC(O)(CC(=O)O)CC(=O)O[C@@H]1[C@@H](O)[C@H](OCCc2ccccc2)O[C@H](CO)[C@H]1O (some centres undefined)
Potency [1]: inactive | Potency [2]: inactive

COC(=O)[C@H](OC(C)=O)[C@H]1C(C)(C)C(=O)[C@H]2CC3=C4CC(=O)O[C@@H](c5ccoc5)[C@]4(C)CCC3[C@@]1(C)C2=O (some centres undefined)
Potency [1]: inactive | Potency [2]: inactive

C[C@@H]1C[C@H](O[C@@H]2O[C@H](CO[C@@H]3OC[C@](O)(CO)[C@H]3O)[C@@H](O)[C@H](O)[C@H]2O)CC(C)(C)[C@H]1/C=C/[C@@H](C)O
Potency [1]: inactive | Potency [2]: inactive

COC(=O)[C@@H]1C2CC3c4[nH]c5ccccc5c4CCN3CC2CC[C@@H]1O (some centres undefined)
Potency [1]: inactive | Potency [2]: inactive

CCC(C)/C=C(C)/C=C/C1=CC2=C(Cl)C(=O)C(C)(OC(C)=O)C(=O)C2=CN1C1CCCCN(C(CCC(N)=O)C(=O)O)C1=O (centres undefined)
Potency [1]: inactive | Potency [2]: inactive

CC(=O)c1c(C)cc(O[C@@H]2O[C@H](CO)[C@@H](O)[C@H](O)[C@H]2O)cc1O
Potency [1]: inactive | Potency [2]: inactive

C1CCN2CC3C[C@@H](CN4CCCC[C@@H]34)[C@H]2C1
Potency [1]: inactive | Potency [2]: inactive

CC(=O)NC(CCC(=O)O)C(=O)NCCc1ccc(O)cc1 (centres undefined)
Potency [1]: inactive | Potency [2]: inactive

CN1C(=O)c2ccccc2-n2c(nc3ccccc3c2=O)[C@@]12O[C@H]2c1ccccc1
Potency [1]: inactive | Potency [2]: inactive

COc1cc([C@H]2OC[C@]3(OC(C)=O)[C@@H](c4ccc(O[C@@H]5O[C@H](CO)[C@@H](O)[C@H](O)[C@H]5O)c(OC)c4)OC[C@H]23)ccc1O
Potency [1]: inactive | Potency [2]: inactive

O=C(O[C@H]1[C@@H]2C[C@@H]3OC[C@@](O)([C@H]2[C@H](O[C@@H]2O[C@H](CO)[C@@H](O)[C@H](O)[C@H]2O)O3)[C@@H]1O)c1ccccc1
Potency [1]: inactive | Potency [2]: inactive

CCC(C)/C=C(C)/C=C/C1=CC2=C(Cl)C(=O)C(C)(OC(C)=O)C(=O)C2=CN1CCCC(=O)O (centres undefined)
Potency [1]: inactive | Potency [2]: inactive

CO[C@H]1C=C2C(CC[C@H](O[C@@H]3O[C@H](CO)[C@@H](O)[C@@H](O)[C@H]3O)C2(C)C)[C@]2(C)CC[C@]3(C)C([C@H](C)C(O)C(C=C(C)C)O[C@@H]4O[C@H](CO)[C@@H](O)[C@@H](O)[C@H]4O)CC[C@@]3(C)C12 (some centres undefined)
outcome [1]: inactive [at 9.23 µM] | outcome [2]: inactive [at 9.23 µM]

NC(=O)c1cccc(-c2cc(O)cc(OC(=O)NC3CCCCC3)c2)c1
Potency [1]: inactive | Potency [2]: inactive

C=C1CCC2C(C)(C)C(O)CCC2(C)C1CCC(C)CCOC(=O)CCC(=O)O (centres undefined)
Potency [1]: inactive | Potency [2]: inactive

CC1(CCC(=O)O)C(=O)C=CC23CC4CC(OC4(C)C2O)C13 (centres undefined)
Potency [1]: inactive | Potency [2]: inactive

COC1=Cc2c(nc3n(c2=O)C(C)C(=O)NC3(O)C(C)C)OC=C1 (centres undefined)
Potency [1]: inactive | Potency [2]: inactive

C=C[C@H]1[C@H](O[C@@H]2O[C@H](CO)[C@@H](O)[C@H](O)[C@H]2O)OC=C(C(=O)OC)[C@H]1C[C@@H]1N[C@H](C(=O)O)Cc2c1[nH]c1ccccc21
Potency [1]: inactive | Potency [2]: inactive

CC(C)C1(O[C@@H]2O[C@H](CO)[C@@H](O)[C@H](O)[C@H]2O)CC=C(CO)CC1 (some centres undefined)
Potency [1]: inactive | Potency [2]: inactive

COc1ccc(/C=C/C(=O)O[C@H]2[C@@H]3C=CO[C@@H](O[C@@H]4O[C@H](CO)[C@@H](O)[C@H](O)[C@H]4O)[C@@H]3[C@@]3(CO)O[C@@H]23)cc1O
Potency [1]: inactive | Potency [2]: inactive

C=C[C@H]1[C@H](O[C@@H]2O[C@H](CO[C@@H]3OC[C@](O)(CO)[C@H]3O)[C@@H](O)[C@H](O)[C@H]2O)OC=C2C(=O)OCC[C@H]21
Potency [1]: inactive | Potency [2]: inactive

OCCc1ccc(O[C@@H]2O[C@H](CO)[C@@H](O)[C@H](O)[C@H]2O)c(O)c1
Potency [1]: inactive | Potency [2]: inactive

C=CC(C)(C)C12CC3C(=O)NC(Cc4cnc[nH]4)C(=O)N3C1Nc1ccccc12 (centres undefined)
Potency [1]: inactive | Potency [2]: inactive

CC1(C)CCCC2(C)C(CO)C3CCC2C31 (centres undefined)
Potency [1]: inactive | Potency [2]: inactive

OC[C@H]1O[C@@H](OCCc2ccc(O)cc2)[C@H](O)[C@@H](O)[C@@H]1O
Potency [1]: inactive | Potency [2]: inactive

CC(=O)OCCC(C)CCC1C(C)(O)CCC2C(C)(C)CCCC21C (centres undefined)
Potency [1]: inactive | Potency [2]: inactive

C=C1CC[C@H]2[C@@H](/C=C(\C)C(=O)[C@@]3(OC(C)=O)C[C@H](C)[C@H](OC(C)=O)[C@@H]3[C@H]1OC(C)=O)C2(C)C
Potency [1]: inactive | Potency [2]: inactive

CC1(C)NC2N(C1=O)c1ccccc1C2(O)CC(C(=O)O)n1cnc2ccccc2c1=O (centres undefined)
Potency [1]: inactive | Potency [2]: inactive

C/C(=C\CCC(C)(O)c1ccc(C)cc1)C(=O)O (centres undefined)
Potency [1]: inactive | Potency [2]: inactive

CC(=O)c1c(O)cc2cccc3c2c1CC(C)(O)O3 (centres undefined)
Potency [1]: inactive | Potency [2]: inactive

CC(/C=C/C1(O)C(C)(C)CC(O)CC1(C)O)OC1OC(CO)C(O)C(O)C1O (centres undefined)
Potency [1]: inactive | Potency [2]: inactive

CC1(C)CC[C@]2(C(=O)O)CC[C@]3(C)C(=CCC4[C@@]5(C)CC[C@H](O[C@@H]6O[C@H](C(=O)O)[C@@H](O)[C@H](O)[C@H]6O)C(C)(CO)C5CC[C@]43C)C2C1 (some centres undefined)
Potency [1]: inactive | Potency [2]: inactive

COc1c2c(c(C)c3c1C(=O)OC3)OC1(C)CC(O)C3(O)C(C)(C)OC(=O)CCC3(C)C1C2 (centres undefined)
Potency [1]: inactive | Potency [2]: inactive

CC1CCC2(C(=O)OC3OC(CO)C(O)C(O)C3O)CCC3(C(=O)O)C(=CCC4C5(C)CCC(OC6OC(C)C(O)C(O)C6O)C(C)(C)C5CCC43C)C2C1C (centres undefined)
Potency [1]: inactive | Potency [2]: inactive

COC(=O)[C@@]1(C)CC[C@]2(C(=O)O[C@@H]3O[C@H](CO)[C@@H](O)[C@H](O)[C@H]3O)CC[C@]3(C)C(=CCC4[C@@]5(C)CC[C@H](O[C@@H]6O[C@H](C(=O)O)[C@@H](O)[C@H](O)[C@H]6O)C(C)(C)C5CC[C@]43C)[C@@H]2C1 (some centres undefined)
activity change, negative = viability loss [1]: -18.6% [at 9.23 µM] | activity change, negative = cell killing [2]: -26.4% [at 9.23 µM]

C[C@H](CCC(=O)O)[C@H]1CC[C@H]2[C@@H]3[C@H](O)C[C@@H]4C[C@H](O)CC[C@]4(C)[C@H]3CC[C@]12C
Potency [1]: inactive | Potency [2]: inactive

COc1ccc2c(c1O)OC[C@H]1c3ccc(O)cc3O[C@@H]21
Potency [1]: inactive | Potency [2]: inactive

CC(=O)Oc1cc2c(s1)CCN([C@H](C(=O)C1CC1)c1ccccc1F)C2
Potency [1]: inactive | Potency [2]: inactive

O=C(O[C@H]1[C@@H]2C=CO[C@@H](O[C@@H]3O[C@H](CO)[C@@H](O)[C@H](O)[C@H]3O)[C@@H]2[C@@]2(CO)O[C@@H]12)c1ccc(O)c(O)c1
Potency [1]: inactive | Potency [2]: inactive

CC1=C2C=C(CO)C(CO)CCC2(C)CCC1=O (centres undefined)
Potency [1]: inactive | Potency [2]: inactive

CC1(C)CCCC2(C)C3=C(C(=O)OC3O)C(O)CC12 (centres undefined)
Potency [1]: inactive | Potency [2]: inactive

CC1CCC2C(C(=O)O)=CC3CC(C)(C)CC132 (centres undefined)
Potency [1]: inactive | Potency [2]: inactive

C[C@H]1CC[C@@]2(OC1)O[C@H]1CC3C4CC=C5C[C@H](O)C[C@@H](O[C@@H]6O[C@@H](C)[C@H](O)[C@@H](O)[C@H]6O[C@@H]6O[C@@H](C)[C@H](O)[C@@H](O)[C@H]6O)[C@]5(C)C4CC[C@]3(C)[C@H]1[C@@H]2C (some centres undefined)
Potency [1]: inactive | Potency [2]: inactive

CC(=O)O[C@@H]1[C@H](O[C@@H]2O[C@H](CO)[C@@H](O)[C@H](O)[C@H]2O)[C@@H](O[C@@H]2O[C@@H](C)[C@H](O)[C@@H](O[C@@H]3O[C@H](CO)[C@@H](O)[C@H](O)[C@H]3O)[C@H]2O)[C@H](OC(=O)C23CCC4(C)C(=CCC5C6(C)CC(O)C(O[C@@H]7O[C@H](C(=O)O)[C@@H](O)[C@H](O)[C@H]7O)C(C)(C(=O)O)C6CCC54C)C2CC(C)(C)CC3O)O[C@@H]1C (some centres undefined)
outcome [1]: inactive [at 9.23 µM] | activity change, negative = cell killing [2]: 0.269% [at 9.23 µM]

C=C1CC23CCC4[C@@](C)(CCC[C@@]4(C)C(=O)O)C2CCC1C3 (some centres undefined)
Potency [1]: inactive | Potency [2]: inactive

CCC(C)C(=O)O[C@@H]1[C@@H](O)[C@@H](O[C@H]2O[C@H](CO)[C@@H](O)[C@H](O)[C@H]2O)O[C@H](CO)[C@H]1O (some centres undefined)
Potency [1]: inactive | Potency [2]: inactive
